Among the data in PubChem BioAssay AID1445 (SRMLSC, 2008) are inhibition values, retold here.

Molecules are shown by their SMILES. Out of some 220,000 compounds screened, about 910 (0.41%) were called active.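 Rule for the calls: active = primary inhibition above the hit cutoff, then over 50% inhibition at one or more dose response concentrations (cut at about 23% in these data, passing the limit was not always enough); inconclusive = conflicting primary data, or primary hits not chosen for dose response; inactive = low primary inhibition, or under 50% at every dose.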 The entries come from a sample that favours actives as a whole. Potency and affinity values are given separately.

The target in this assay is Aminopeptidase N (Plasmodium falciparum (isolate 3D7)) (UniProt O96935). Briefly: P. falciparum M1AAP inhibitors, biochemical, fluorogenic H-Leu-NHMec substrate, 1536-well (AID 1445).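 Note: plate controls were DMSO full reaction for no effect and no enzyme background for full effect.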 The note with it: recombinant M1AAP, H-Leu-NHMec fluorogenic kinetic assay; at 30 µM, active compounds read high unless noted.
Sequence of Aminopeptidase N (Plasmodium falciparum (isolate 3D7)) (O96935 whole entry, looked up): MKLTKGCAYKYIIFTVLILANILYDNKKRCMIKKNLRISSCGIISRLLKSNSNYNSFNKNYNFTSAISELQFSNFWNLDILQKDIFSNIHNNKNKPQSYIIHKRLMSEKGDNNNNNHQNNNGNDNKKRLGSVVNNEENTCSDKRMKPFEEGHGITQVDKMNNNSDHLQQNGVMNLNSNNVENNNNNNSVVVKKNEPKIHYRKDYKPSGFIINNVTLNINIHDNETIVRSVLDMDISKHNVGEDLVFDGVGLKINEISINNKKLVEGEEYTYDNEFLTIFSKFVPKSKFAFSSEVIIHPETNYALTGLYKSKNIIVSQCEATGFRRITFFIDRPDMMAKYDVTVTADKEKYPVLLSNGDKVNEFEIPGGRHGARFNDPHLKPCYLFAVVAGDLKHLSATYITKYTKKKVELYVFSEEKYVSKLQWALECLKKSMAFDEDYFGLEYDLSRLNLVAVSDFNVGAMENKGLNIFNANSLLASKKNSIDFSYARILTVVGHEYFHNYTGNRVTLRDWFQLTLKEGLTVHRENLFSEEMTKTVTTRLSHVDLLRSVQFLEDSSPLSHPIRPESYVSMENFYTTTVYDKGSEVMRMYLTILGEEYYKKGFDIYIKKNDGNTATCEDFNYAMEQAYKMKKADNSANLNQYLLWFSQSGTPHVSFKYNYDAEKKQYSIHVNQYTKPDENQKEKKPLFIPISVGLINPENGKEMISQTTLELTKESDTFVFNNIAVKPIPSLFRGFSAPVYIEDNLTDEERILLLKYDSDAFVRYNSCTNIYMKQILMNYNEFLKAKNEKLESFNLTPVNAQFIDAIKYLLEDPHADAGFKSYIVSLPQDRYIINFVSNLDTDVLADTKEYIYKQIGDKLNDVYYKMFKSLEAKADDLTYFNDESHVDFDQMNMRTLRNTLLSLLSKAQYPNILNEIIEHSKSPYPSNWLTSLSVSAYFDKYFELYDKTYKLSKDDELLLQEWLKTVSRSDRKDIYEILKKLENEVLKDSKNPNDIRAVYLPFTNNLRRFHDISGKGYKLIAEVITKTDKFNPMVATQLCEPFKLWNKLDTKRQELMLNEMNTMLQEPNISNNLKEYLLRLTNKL
Regarding `CC(=O)Nc1nc(C(=O)O)cs1`, the inhibition (as a rule, the drop in the measured response relative to a control, in per cent) was -0.08% (inactive).
As for `CC(=O)Nn1cnc2c(c1=O)C1(CCCCC1)Cc1ccccc1-2`, the figure is 4.35% (inactive); as for `O=C(NC1CCCCC1)NC1CC2CCC(C1)N2C(=S)NCc1ccco1` (stereo not given), 19.9% (inactive).
As for `Cc1[nH]n(-c2cccc(Cl)c2)c(=O)c1-c1ccc(Cl)cc1`, the figure is 27.2% (active); as for `CC(C)NC(=O)CSc1nnc(-c2ccc(F)cc2)c2ccccc12`, 0.8% (inactive).
For the compound `CCN(CC)S(=O)(=O)c1cccc(C(=O)Nc2cccnc2)c1`, the inhibition was -0.19% (inactive).
As for `CCOC(=O)c1[nH]c2ccc(OC)cc2c1NC(=O)c1cccc(OC)c1`, the figure is 3.82% (inactive); as for `Cc1cccn2c(=O)c3cc(C(=O)NCC4CCCO4)c(=N)n(CCN4CCOCC4)c3nc12` (stereo not given), 8.4% (inactive).
As for `COc1ccc(NS(=O)(=O)c2cccc(C(=O)N/N=C/c3ccc(O)cc3)c2)cc1`, the inhibition was 7.62% (inactive).
For the compound `Cc1cc(C)n2nc(C(=O)NNC(=O)c3ccccc3)nc2n1`, the inhibition is 5.93% (inactive).
As for `N=C1/C(=C\c2ccc(-c3cc(Cl)cc(Cl)c3)o2)C(=O)N=C2SC=C(c3ccccc3)N12`, the figure is -3.79% (inactive); as for `Cc1c(C(=O)OCc2ccccc2)[nH]c2c1C(=O)CC(c1ccco1)C2` (stereo not given), 6.2% (inactive); as for `COc1ccc2[nH]c(=O)c(CN(Cc3nnnn3Cc3ccco3)C3CCCCC3)cc2c1`, 16% (inactive).
As for `O=C1C2C3C=CC(C4CC34)C2C(=O)N1/N=C/c1ccc(-c2ccc([N+](=O)[O-])cc2)o1` (stereo not given), the figure is 7.6% (inactive); as for `COc1cc(/C=C/C(=O)O)cc(S(=O)(=O)Nc2ccccc2Cl)c1OC`, 5.83% (inactive).
For the compound `COc1cc(C(=O)OCC(=O)NCc2ccco2)cc(OC)c1OC`, the inhibition was 7.63% (inactive).
Regarding `NC(=S)N=Nc1c(O)[nH]c2ccccc12`, the inhibition is 23.1% (inactive).
Consider `Cc1nnc2ccc(N3CCOCC3)nn12`, for which the inhibition is 0.92% (inactive).
As for `CSC1=N/C(=C\c2ccc(Br)o2)C(=O)S1`, the figure is 1.89% (inactive); as for `CN(C(=O)c1cc2n(n1)C(C(F)(F)F)CC(c1ccco1)N2)c1ccccc1` (stereo not given), 2.19% (inactive).
For `CC(C)(C)NC(=O)CN(C(=O)CS(=O)CC(=O)Nc1ccc(F)cc1)c1ccc(Cl)cc1` (stereo not given) the value was 3.41% (inactive); for `COC(=O)C1=NN(C(=O)c2ccc(Br)cc2)C(O)(C(C)(C)C)C1` (stereo not given), 53.2% (inactive).
As for `CCN(CC)CC(C)(C)NS(=O)(=O)c1ccc(Cl)cc1`, the figure is -1.17% (inactive); as for `CCOC(=O)C1C(=O)CC(C)(O)C(C(=O)OCC)C1c1ccc(Br)cc1` (stereo not given), 11.1% (inactive).
As for `COc1cccc(/C=C2\SC(N)=NC2=O)c1OS(=O)(=O)c1ccccc1`, the inhibition is 12.7% (inactive).
Regarding `Cc1ccc2nc(N3C(=O)C(O)=C(C(=O)c4ccco4)C3c3cccs3)sc2c1` (stereo not given), the inhibition was 27.4% (active).
For `O=C(Nc1ccc2nn(-c3ccccc3)nc2c1)c1cccs1` the value was -15.1% (inactive).
As for `CCCCOc1ccc(C(=O)O)cc1`, the figure is 9.1% (inactive).
As for `CNC(=O)Nc1cccc(-c2ccnc(C)n2)c1`, the figure is 0.72% (inactive); as for `Cc1cc(C)n(-c2cc(-n3nc(C)cc3C)ncn2)n1`, 7.79% (inactive).
Regarding `CC(=O)c1sc(-c2ccc(F)cc2)cc1NS(=O)(=O)c1ccc(C)cc1`, the inhibition was 0.65% (inactive).
Turning to `Cc1nnc(SCC(=O)NCCN2C(=O)CSC2=O)s1`, the inhibition was 2.17% (inactive).
For the compound `CC(C)CC(C(=O)NC(=O)NCc1ccccc1)N1C(=O)c2ccccc2C1=O` (stereo not given), the inhibition is 7.55% (inactive).
For `Cc1ccc(SCC(=O)Nc2ccccc2C(=O)O)cc1` the value was -0.6% (inactive).
For `CCOC(=O)COc1cc2oc(=O)cc(C)c2cc1[N+](=O)[O-]` the value was 1.36% (inactive); for `O=C(CCCN1C(=O)/C(=C/c2ccccc2Cl)SC1=S)NNC(=O)c1cccnc1`, 2.83% (inactive).
As for `O=C1N(c2ccccc2)C[C@@H]2C[C@@H](c3cccs3)N3CCC[C@@]123`, the figure is 2.6% (inactive); as for `CC(C)(C)NC(=O)C(=O)NNC(=O)COc1ccccc1`, 20.1% (inactive).
As to `COc1ccc(CCNC(=O)[C@@H](NC(N)=O)C(C)C)cc1`, the inhibition is 1.11% (inactive).
For `O=C(OCn1nnc2ccccc2c1=O)c1cc(-c2ccccc2Cl)nc2ccccc12` the value was 12.3% (inactive); for `O=c1[nH]c2ccc(Cl)cc2c(-c2ccccc2)c1N1CCOCC1`, -3.98% (inactive); for `COc1c(C)cc(C(=O)C2CCCN(C(=O)c3cccc(F)c3)C2)cc1C` (stereo not given), 0.9% (inactive).
As for `CCc1ccc(N2CC(C(=O)Nc3cc(C)ccc3F)CC2=O)cc1` (stereo not given), the figure is 1.79% (inactive); as for `COc1ccc(CCN=C(N)NS(=O)(=O)c2ccccc2)cc1OC`, 0.37% (inactive).
For `CCOCCCNc1nc2c(C)cccn2c(=O)c1/C=C1\SC(=S)N(C(C)CC)C1=O` (stereo not given) the value was 3.39% (inactive); for `Cc1cccc(-n2ccnc2SCC(=O)Nc2ccc3c(c2)OCCO3)c1`, 3.89% (inactive); for `COC(=O)c1cc(O)c(O)c(O)c1`, 6.36% (inactive).
With `Cc1ccc2c(c1)sc1ncc(NC(=O)c3ccc(F)cc3)c(=O)n12`, the inhibition is -0.5% (inactive).
Regarding `COc1ccc(CCNC(=O)c2cc(-c3ccc(C)c(C)c3O)n[nH]2)cc1OC`, the inhibition was 0.7% (inactive).
As for `Cc1nnc(SCC(=O)Nc2sc3c(c2C(N)=O)CCCC3)[nH]c1=O`, the figure is 11.5% (inactive); as for `CC(C)Cc1nnc(NC(=O)CSc2nc(O)c(-c3ccccc3)c(=O)[nH]2)s1`, 4.36% (inactive).
For `O=C1C(C2=NC(C(=O)O)C3C(=O)N(c4ccc(Cl)cc4)C(=O)C23)=C(O)c2ccccc21` (stereo not given) the value was 25.7% (active); for `O=C1C2CC=C(Cl)CC2C(=O)N1CCN1CCOCC1` (stereo not given), 2.4% (inactive); for `O=c1[nH]c(SCc2ccccc2Cl)nc2c1CCCC2`, -3.65% (inactive).
As for `Clc1ccc(/C=N/Nc2nnc(Cl)c3ccccc23)cc1`, the figure is 14.4% (inactive).
With `C/C(=N/NS(=O)(=O)c1ccc(C)cc1)c1ccc(NC(=O)C(F)(F)F)cc1`, the inhibition was 2.89% (inactive).
As for `CCOC(=O)NN1C(=O)c2ccccc2NC1(C)C`, the figure is 13.7% (inactive); as for `Cc1ccc(-c2ccc(=O)n(CC(=O)Nc3cccc(C(=O)N4CCN(C)CC4)c3)n2)cc1`, 6.7% (inactive); as for `O=C(Nc1cccc(O)c1)c1ccccc1[N+](=O)[O-]`, -3.03% (inactive).
For `O=C(CSc1ccc(-c2ccc(F)cc2)nn1)NCCc1ccccc1` the value was -0.33% (inactive); for `C=CCn1c(=O)/c(=C/c2ccc(F)cc2)s/c1=C(\C#N)c1nnc2n1CCCCC2`, 20.7% (inactive); for `CCCCCCCCC[n+]1cccc2c3ccccc3ccc21`, 18.5% (inactive).
As for `C=CCc1c(O)c(CC)cc2c(C)cc(=O)oc12`, the figure is 10.9% (inactive); as for `COc1nnc(-c2ccc(N3CCOCC3)c(NC(C)=O)c2)c2ccccc12`, 4.98% (inactive); as for `OCCNCCOc1ccccc1F`, 7.92% (inactive).
For the compound `CC(/C=N/Nc1nc(N2CCCCC2)nc(N2CCCCC2)n1)=C\c1ccccc1`, the inhibition is 5.4% (inactive).
For `Cc1nc(N)sc1C(=O)N/N=C/c1ccccc1[N+](=O)[O-]` the value was 5.94% (inactive).
For the compound `COc1ccccc1CCNS(=O)(=O)c1cn(C)c(=O)n(C)c1=O`, the inhibition was -3.3% (inactive).
As for `CCNC(=O)COC(=O)C1CCC(=O)N(c2ccc(OC)cc2)C1c1ccc(OC)cc1` (stereo not given), the figure is 12.7% (inactive); as for `CC(Sc1nnc2ccccn12)C(=O)N1CCc2ccccc2C1` (stereo not given), 2.85% (inactive).
As for `COc1ccc(-c2cc(C(=O)NCc3ccccc3)no2)cc1OC`, the figure is -1.3% (inactive); as for `N=C1/C(=C\c2ccc(-c3ccc(C(=O)O)cc3)o2)C(=O)N=C2SC=C(c3ccccc3)N12`, 8.48% (inactive); as for `S=c1[nH]nc(-c2cccnc2)n1/N=C/C=C/c1ccccc1`, 10.4% (inactive).
As to `CC1(C)CC(=O)C2=C(C1)Nc1cc(C(=O)c3ccccc3)ccc1NC2c1ccccn1` (stereo not given), the inhibition is 18.1% (inactive).
For `O=C(N[C@@H](Cc1ccc(O)cc1)C(=O)O)C(c1ccccc1)c1ccccc1` the value was 1.32% (inactive); for `O=C(O)CCc1ccc(-c2ccccc2)n1NC(=O)c1cccs1`, 6.72% (inactive); for `COc1ccc(C(=O)CC(=O)c2ccccc2O)cc1OC`, 2.33% (inactive).
Regarding `O=C(O)COc1ccccc1/C=N/NC(=O)CSc1nnc(SCc2cccc3ccccc23)s1`, the inhibition was 11.9% (inactive).
As for `Oc1c(Cl)cc(Cl)c2cccnc12`, the figure is -7.26% (inactive); as for `CC(=O)N1N=C(c2c(-c3ccccc3)c3cc(C)ccc3[nH]c2=O)CC1c1ccco1` (stereo not given), 20% (inactive); as for `Cc1ccc2nc(-c3ccc(N)cc3)sc2c1`, 3.99% (inactive).
For `CCCCc1ccc(NC(=O)C(C)CC)cc1` (stereo not given) the value was 1.58% (inactive); for `CC1CCN(Cc2c(O)ccc3c(=O)c(-c4nc5ccccc5s4)c(N)oc23)CC1`, 2.55% (inactive); for `CN(C)CCCNc1ncnc2scc(-c3ccccc3)c12`, -12.9% (inactive).
With `CCc1cc2c(CN3CCN(CC)CC3)cc(=O)oc2cc1O`, the inhibition is -1.87% (inactive).
For `Cc1c(C(c2ccc(O)cc2)c2c(C)n(C)n(-c3ccccc3)c2=O)c(=O)n(-c2ccccc2)n1C`, the inhibition was -4.97% (inactive).
For `O=C(CCN1CCOCC1)Nc1cccc(Br)c1` the value was -4.3% (inactive).
Regarding `O=C(O)CCC(=O)Nc1nc2ccccc2s1`, the inhibition is 1.12% (inactive).
For `C=CCN1C(=S)N[C@@H]2CS(=O)(=O)C[C@@H]21` the value was 5.08% (inactive); for `Cc1cc(C)n(-c2nc3ccccc3nc2N2CCCCCC2)n1`, 5.75% (inactive).
For `Cc1ccc(C)c(-n2c(Cc3cccs3)n[nH]c2=S)c1` the value was -6.44% (inactive); for `C=CCNc1nc2ccccc2c(=O)[nH]1`, 7.55% (inactive).
In the case of `CCOc1ccc(Br)cc1S(=O)(=O)Nc1ccc(NC(=O)c2ccccc2C)cc1`, the inhibition is 7.33% (inactive).
As for `CC1(NC(=S)NCCO)CCS(=O)(=O)C1` (stereo not given), the figure is 6.94% (inactive); as for `Cn1nnnc1Sc1ccc([N+](=O)[O-])cc1Cl`, 4.02% (inactive).
